Assay [1] can be described thus: inhibitors of TNFa-induced NFkB p65 translocation, primary screen, imaging, HUVEC, MLSMR starter and 10KST1 sets (AID 438;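 active = inhibition above 20% together with a positive visual image hit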;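 also: compound added about 3h40 before a 20 min TNFalpha stimulation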;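 as to inhibition: signal is the nuclear over cytoplasmic p65 intensity ratio per well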). The following applies: HUVEC TNFa-induced p65 nuclear translocation; cell count: measured here: nuclei count (cytotoxicity indicator), at 2.08 µM; inhibition: at 2 µM, stronger effect = higher value, 0% TNFa-plus-vehicle, 100% no-TNFa wells.
The nature of assay [2]: reduction of polyQ htt aggregates in cells – imaging, exon1htt(103Q)mCFP cells, high-content imaging, primary screen (AID 483;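 active = visual image review flags a hit and inhibition of aggregation exceeds 20%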;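 also: compound exposure lasted 3 days before fixation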;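 as to nuclei count: percent of the per-plate median nuclei count of sample wells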). The following applies: exon1htt(103Q)mCFP cell line, aggregate imaging, at 2 µM; inhibition of aggregation: stronger effect = higher value; nuclei count: measured here: cell count, toxicity.
Assay [3] is described as follows: endothelial E-selectin expression blockers – imaging, HUVEC, immunofluorescence, MLSMR starter and 10KST1 sets, primary screen (AID 487;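 active = visually confirmed hit in the image check and inhibition above 20%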;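 as to inhibition: signal is fraction of cell area covered by stained E-selectin grains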;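 as to nuclei count: 100% = median nuclei count of all wells on the same plate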). The following applies: HUVEC TNFalpha-induced E-selectin immunofluorescence imaging, at 2 µM; inhibition: stronger effect = higher value; nuclei count: measured here: cell number, toxicity.
The nature of assay [4]: Primary imaging screen for DUSP6 inhibitors that restore phospho-Erk in transfected HeLa cells, chemical complementation (AID 609;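 active = compounds giving at least 50% inhibition in the cell-based MKP-3 phosphatase rescue imaging test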;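 as to inhibition: phospho-Erk level distribution per well compared with pooled transfected vehicle control wells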). The following applies: HeLa MKP-3 transfected, phospho-Erk imaging KS statistic, at 10 µM, cells stimulated with TPA for 15 min.
The target in assay [5] is Dual specificity protein phosphatase 6 (Homo sapiens) (UniProt Q16828). The description is as above. The following applies: HeLa MKP-3 transfected, phospho-Erk imaging KS statistic; at 10 µM; stronger effect = higher value; cells stimulated with TPA for 15 min.
The target of assay [6] is Voltage-gated potassium channel subunit beta-2 (Rattus norvegicus) (UniProt P62483). The assay can be described thus: inhibitors of rat Kvbeta2 reductase activity – biochemical, NADPH fluorescence, primary screen (AID 622;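 active = fluorescence slope higher than the sample average by over 3 SD, cut at about -0.22 in these data, passing the limit was not always enough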;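 also: slope of raw intensity against log time taken from 70 to 1610 s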). The following applies: recombinant KvBeta, 4-cyanobenzaldehyde reduction, at 10 µM, stronger effect = higher value.
The target is the same in assay [7]. The experiment in a line: enhancers of rat Kvbeta2 NADPH turnover – biochemical, NADPH fluorescence, primary screen (AID 623;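 active = NADPH fluorescence slope more negative than the mean of all samples by about 3 SD, 99.7% confidence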;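 also: fluorescence intensity change per second fitted from 20 to 320 s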). The following applies: Recombinant KvBeta, NADPH fluorescence decrease slope, 10 min; at 10 µM; stronger effect = lower value.
The target of assay [8] is Alpha-2C adrenergic receptor (Homo sapiens) (UniProt P18825). The assay can be described thus: compounds altering alpha2C-coupled GIRK flux – cell-based, HEK293 alpha2C/GIRK1/2, thallium flux, primary screen (AID 624;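 active = fluorescence slope after compound addition differing from the mean of all screened samples at 99.7% confidence, in either direction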;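 also: slope of fluorescence ratio to pre-addition baseline per second over 15 to 24 s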). The following applies: thallium flux BTC fluorescence, at 10 µM, actives lie on both sides.
A short description of assay [9]: loss of swimming-algae plug formation – whole organism, Chlamydomonas reinhardtii, WT vs cilia-less mutant, absorbance, 96-well, primary screen (AID 463189).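 Also: 0% = wild type cc124 cells in DMSO and 100% = ciliumless bld1 mutant cells.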 The following applies: Chlamydomonas reinhardtii gravitaxis, OD600 absorbance, 2 days; at 10 µM; stronger effect = higher value.
Assay [10] in a line: blockers of RIG-like receptor reporter activation – cell-based, Sendai virus stimulus, luciferase, 10K MLSCN set, TLR/RLR signaling modifier project, primary screen (AID 602276;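 active = inhibition at or above 50% at 10 µM; inactive = inhibition below 50%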;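 also: firefly luciferase from ISG56 promoter only with Renilla not read in this screen; 0% = Sendai virus plus DMSO and 100% = medium plus DMSO without virus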). The following applies: HEK293 RL24 IRF3 luciferase reporter, at 10 µM, stronger effect = higher value. (Reporter assays use an easily measured gene product as a stand-in for the process of interest.)
The nature of assay [11]: TLR3 IRF3 reporter activation blockers – cell-based, poly I:C stimulus, luciferase, 10K MLSCN set, primary screen (AID 602277;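 active = inhibition of the reporter signal at or above 50%; inactive = inhibition below 50%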). The following applies: HEK293-TLR3 RL24 IRF3 luciferase reporter, at 10 µM, stronger effect = higher value.
In assay [12] the target is Solute carrier family 12 member 5 (Homo sapiens) (UniProt Q9H2X9). The experiment in a line: retest of KCC2 transport modulators without sodium – cell-based, HEK293 KCC2, thallium flux, secondary assay, confirmation (AID 1713;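 active = thallium flux slope above the same plate's solvent-only control mean plus 3 SD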). The following applies: FluoZin2 fluorescence, at 10 µM, stronger effect = higher value.
The target is the same in assay [13]. The assay can be described thus: retest of KCC2 transport modulation, ouabain-free – cell-based, HEK293 KCC2, thallium flux, FluoZin2, secondary assay 2, confirmation (AID 1715;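 active = thallium flux slope more than 3 SD above or below the plate's solvent-only control mean, mostly below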;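 also: raw slope with 0.1% DMSO as baseline and bumetanide as block control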). The following applies: HEK293-KCC2, thallium flux FluoZin2 fluorescence; at 10 µM; actives lie on both sides; F/F0 rise rate, 10–20 s post-thallium.
Assay [14] can be described thus: compound effects on native HEK Tl+ uptake – HEK cells, counterscreen 1, counter-screen for KCC2 modulator project, confirmation (AID 1716;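 active = thallium flux rate significantly above the same plate's solvent-only control wells, beyond their mean plus 3 SD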). The following applies: HEK293 parental cells, thallium flux FluoZin2, ouabain; at 10 µM; baseline-ratio fluorescence slope, 10–20 s after thallium. In general terms: A counterscreen serves to expose hits that act by an unwanted route or on another target.

Assay [15] can be described thus: native HEK Tl+ uptake effects, second counter-screen – HEK cells, counterscreen 2, counter-screen for KCC2 modulator project, confirmation (AID 1718;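 active = thallium flux slope above the same plate's solvent-control mean plus 3 SD in both duplicate wells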;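 also: run without ouabain in cells lacking the KCC2 cotransporter; slope of fluorescence scaled to its starting value between 10 and 20 s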). The following applies: HEK293 parental, thallium flux FluoZin-2 fluorescence slope; at 10 µM.
In assay [16] the target is Muscarinic acetylcholine receptor M4 (Homo sapiens) (UniProt P08173). The assay can be described thus: M4-linked GIRK flux change, two-sided – cell-based, HEK293 M4/GIRK, thallium flux, BTC-AM, M4 allosteric agonist project, primary screen (AID 625;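 active = fluorescence slope after compound addition differing from the mean of all tested samples at 99.7% confidence, mostly higher but some lower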;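 also: thallium influx through GIRK channels coupled to M4 in HEK293 cells with BTC-AM dye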). The following applies: at 10 µM, actives lie on both sides.
Assay [17] is described as follows: inhibitors of larval lipid processing in zebrafish, primary screen, whole organism, PED6 fluorescence, gall bladder and intestine (AID 686;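 active = a full or partial loss of lipid-probe fluorescence in the fish gall bladder, intestine or both, judged by eye; inactive = no fluorescence loss, or compound toxic to the fish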;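 also: larvae 5 to 7 days old with five fish per well; signal comes from phospholipase A2 cleavage of quenched PED6 carried via bile; overnight exposure to compound and PED6 before scoring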). The following applies: Zebrafish larvae PED6 lipid processing, fluorescence scoring; screened at 20 µM (by protocol).
The target in assay [18] is Solute carrier family 12 member 5 (Homo sapiens) (UniProt Q9H2X9). The assay can be described thus: modulation of KCC2 thallium flux in HEK cells – cell-based, ouabain, retest, confirmation (AID 1717;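 active = thallium flux slope beyond 3 SD from same-plate DMSO control mean in most replicates, usually higher, sometimes lower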;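 also: slope of initial-normalized fluorescence between seconds 10 and 20 after thallium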). The following applies: HEK293-KCC2, thallium flux FluoZin2 fluorescence, at 10 µM, bidirectional: low = inhibitor, high = activator.
Setting [19] is: measured here: cell density z-score.
[20] abbreviates: measured here: nuclear c-Myc green intensity z-score.
Setting [21] is: measured here: nuclear pErk red intensity z-score, stronger effect = higher value.

Several values for one entry are separate records, joined by “and”; a condition that tells them apart may be missing. Identical values can stand only once. The list shows a part of the results. Records with an inconclusive call do not appear. Activity calls are given as the source filed them.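 The calls were made as follows, unless noted: active = inhibition at or above 50% relative to wild type and mutant plate controls; inactive = inhibition below 50%.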

As usually defined, the inhibition is the relative decrease from the control value, in per cent.

Chain of Alpha-2C adrenergic receptor (Homo sapiens) (P18825 whole entry, looked up): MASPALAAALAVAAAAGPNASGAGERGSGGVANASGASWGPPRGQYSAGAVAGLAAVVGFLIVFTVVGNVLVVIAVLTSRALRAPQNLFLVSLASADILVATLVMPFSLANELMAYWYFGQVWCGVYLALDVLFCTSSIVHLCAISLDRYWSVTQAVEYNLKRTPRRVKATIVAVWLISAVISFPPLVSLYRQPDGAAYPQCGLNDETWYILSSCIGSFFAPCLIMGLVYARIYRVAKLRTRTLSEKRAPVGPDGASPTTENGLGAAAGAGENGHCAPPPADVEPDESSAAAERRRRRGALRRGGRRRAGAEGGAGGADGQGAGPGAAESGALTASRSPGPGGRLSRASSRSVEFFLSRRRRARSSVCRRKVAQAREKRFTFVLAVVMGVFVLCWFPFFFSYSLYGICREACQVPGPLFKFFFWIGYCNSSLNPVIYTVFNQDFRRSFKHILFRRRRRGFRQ
Chain of Dual specificity protein phosphatase 6 (Homo sapiens) (Q16828 whole entry, looked up): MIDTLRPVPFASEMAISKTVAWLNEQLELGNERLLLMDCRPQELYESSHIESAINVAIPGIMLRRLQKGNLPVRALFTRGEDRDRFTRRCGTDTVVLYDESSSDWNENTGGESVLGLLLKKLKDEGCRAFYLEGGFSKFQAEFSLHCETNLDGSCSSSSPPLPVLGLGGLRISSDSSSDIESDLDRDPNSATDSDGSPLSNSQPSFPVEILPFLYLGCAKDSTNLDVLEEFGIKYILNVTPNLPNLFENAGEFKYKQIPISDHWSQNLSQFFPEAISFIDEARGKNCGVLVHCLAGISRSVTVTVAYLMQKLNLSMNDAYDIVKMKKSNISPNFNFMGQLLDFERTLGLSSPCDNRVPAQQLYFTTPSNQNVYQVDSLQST
Chain of Voltage-gated potassium channel subunit beta-2 (Rattus norvegicus) (P62483 whole entry, looked up): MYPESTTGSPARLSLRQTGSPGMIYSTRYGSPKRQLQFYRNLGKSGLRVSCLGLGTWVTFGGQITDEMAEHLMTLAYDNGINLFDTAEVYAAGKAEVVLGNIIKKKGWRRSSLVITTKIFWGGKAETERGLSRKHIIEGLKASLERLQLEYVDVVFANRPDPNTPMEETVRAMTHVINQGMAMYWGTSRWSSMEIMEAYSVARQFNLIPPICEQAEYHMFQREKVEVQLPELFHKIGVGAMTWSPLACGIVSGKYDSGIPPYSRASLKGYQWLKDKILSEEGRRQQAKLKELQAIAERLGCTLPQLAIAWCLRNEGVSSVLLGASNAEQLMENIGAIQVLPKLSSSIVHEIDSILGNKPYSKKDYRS
Chain of Solute carrier family 12 member 5 (Homo sapiens) (Q9H2X9 whole entry, looked up): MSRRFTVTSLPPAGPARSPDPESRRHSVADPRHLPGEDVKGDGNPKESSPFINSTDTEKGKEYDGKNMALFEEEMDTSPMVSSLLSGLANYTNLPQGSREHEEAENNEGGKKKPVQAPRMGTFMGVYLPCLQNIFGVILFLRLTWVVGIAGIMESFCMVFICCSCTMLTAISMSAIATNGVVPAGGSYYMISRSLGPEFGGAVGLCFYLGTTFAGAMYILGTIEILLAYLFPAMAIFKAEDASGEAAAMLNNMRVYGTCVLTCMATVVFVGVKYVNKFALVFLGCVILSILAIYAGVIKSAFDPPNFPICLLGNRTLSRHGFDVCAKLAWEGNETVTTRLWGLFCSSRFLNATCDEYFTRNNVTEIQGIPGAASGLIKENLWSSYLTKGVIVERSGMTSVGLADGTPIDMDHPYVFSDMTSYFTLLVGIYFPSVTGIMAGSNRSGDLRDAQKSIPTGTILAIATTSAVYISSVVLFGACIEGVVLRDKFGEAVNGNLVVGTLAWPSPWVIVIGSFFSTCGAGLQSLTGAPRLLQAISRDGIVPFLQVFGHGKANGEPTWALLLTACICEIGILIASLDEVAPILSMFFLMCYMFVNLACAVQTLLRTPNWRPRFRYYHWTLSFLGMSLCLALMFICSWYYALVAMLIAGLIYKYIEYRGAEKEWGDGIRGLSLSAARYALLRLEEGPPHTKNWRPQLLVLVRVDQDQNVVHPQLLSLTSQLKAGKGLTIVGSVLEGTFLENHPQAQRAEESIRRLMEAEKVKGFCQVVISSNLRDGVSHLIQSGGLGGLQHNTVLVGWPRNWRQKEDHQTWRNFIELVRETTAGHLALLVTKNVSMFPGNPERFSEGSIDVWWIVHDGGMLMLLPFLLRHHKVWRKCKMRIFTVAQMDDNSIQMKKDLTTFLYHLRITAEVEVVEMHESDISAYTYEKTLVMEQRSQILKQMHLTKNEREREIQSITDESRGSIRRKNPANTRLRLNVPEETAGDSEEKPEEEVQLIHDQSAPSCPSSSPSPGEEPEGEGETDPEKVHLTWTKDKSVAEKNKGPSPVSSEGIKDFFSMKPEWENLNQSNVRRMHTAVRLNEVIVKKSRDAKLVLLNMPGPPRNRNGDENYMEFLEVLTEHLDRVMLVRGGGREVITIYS
Chain of Muscarinic acetylcholine receptor M4 (Homo sapiens) (P08173 whole entry, looked up): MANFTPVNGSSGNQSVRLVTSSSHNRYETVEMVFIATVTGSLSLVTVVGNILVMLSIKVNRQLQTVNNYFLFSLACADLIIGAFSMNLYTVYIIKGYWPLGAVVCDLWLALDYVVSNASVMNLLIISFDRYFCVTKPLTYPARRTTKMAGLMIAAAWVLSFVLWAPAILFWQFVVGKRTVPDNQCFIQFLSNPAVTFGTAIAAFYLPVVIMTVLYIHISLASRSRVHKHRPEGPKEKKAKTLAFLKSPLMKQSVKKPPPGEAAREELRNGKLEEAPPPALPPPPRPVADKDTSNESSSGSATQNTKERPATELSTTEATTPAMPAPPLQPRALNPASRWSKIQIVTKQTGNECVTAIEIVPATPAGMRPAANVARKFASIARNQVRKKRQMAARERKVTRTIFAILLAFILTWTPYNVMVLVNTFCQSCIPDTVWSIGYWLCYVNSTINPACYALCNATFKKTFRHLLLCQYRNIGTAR

Regarding `CCCCC(=O)O[C@H]1CC[C@H]2[C@@H]3CCc4cc(O)ccc4[C@H]3CC[C@]12C`, in [1], the cell count is 524. In addition, the inhibition in [1] is -3.1% (inactive); in [3], -104% (inactive); in [5], -0.828% (inactive); in [9] it was 22.7% (inactive); in assay [10], 16.8% (inactive); in assay [11], 40.4% (inactive). In addition, the inhibition of aggregation in [2] was 7% (inactive). Further, the nuclei count in assay [2] was 88.9%; in assay [3] it was 131%. Also, the z-score in assay [4] (setting [19]) was -0.577; in assay [4] (setting [20]), -1.69; in assay [4] (setting [21]), -0.657. Moreover, in [6], the fluorescence slope is -0.453 (inactive). Also, the NADPH fluorescence slope in assay [7] was -3e-05 (inactive). In [8], the slope is 0.00721 (inactive).
Consider `Cc1sc2ncnc(Sc3nc4ccccc4s3)c2c1C`, for which the normalised thallium flux (F/F0 slope) in [12] was 0.0102 (inactive). The normalized thallium flux in assay [13] is 0.0292 (inactive). Also, the thallium flux rate (normalised fluorescence) in assay [14] is 0.00801 (inactive). Also, in assay [15], the thallium flux slope was 0.0107 (inactive).
Turning to `CCc1cc(=O)oc2c(CN3CCN(C)CC3)c(O)c(Cl)cc12`, in assay [1], the cell count came out at 430. In addition, the inhibition is 3.2% (inactive) in assay [1]; -40.7% (inactive) in assay [3]; 26.3% (inactive) in assay [5]; 13.3% (inactive) in [9]; 16.8% (inactive) in assay [10]; 22.6% (inactive) in [11]. In addition, in assay [2], the inhibition of aggregation was 27.8% (inactive). Also, the nuclei count in assay [2] was found to be 85.9%; in assay [3], 101%. Also, the z-score is 1.84 in [4] (setting [19]), 0.822 in assay [4] (setting [20]) and -1.78 in assay [4] (setting [21]). Further, in assay [6], the fluorescence slope was -0.266 (inactive). Also, the NADPH fluorescence slope in [7] was -4.4e-05 (inactive). Further, the slope in assay [8] is 0.00532 (inactive).
Consider `Cc1cccc(N(CC(O)CN(C)C)S(=O)(=O)c2ccccc2)c1` (centres undefined), for which, in assay [1], the cell count turned out to be 660. For the same compound, the inhibition was -8.8% (inactive) in assay [1], -9.3% (inactive) in assay [3], 1.42% (inactive) in assay [5] and 30.7% (inactive) in [9]. For the same compound, the nuclei count in [3] was determined as 177%. Also, the results for the z-score in [4] (setting [19]), in [4] (setting [20]) and in assay [4] (setting [21]) were 0.811, 0.15 and 0.694, respectively. The fluorescence slope was -0.413 (inactive) in assay [6] and 0.00446 (inactive) in [16]. Moreover, the NADPH fluorescence slope in assay [7] was -6e-05 (inactive). Moreover, the compound was classed as inactive in [17]. The normalised thallium flux (F/F0 slope) in [12] is 0.00903 (inactive). Further, the normalized thallium flux in assay [13] was 0.0335 (inactive). Also, the thallium flux rate (normalised fluorescence) in assay [14] was 0.00768 (inactive). In assay [18], the raw Tl+ flux slope (below DMSO = inhibition, above = activation) is 0.0203 (inactive). Moreover, the thallium flux slope in assay [15] is 0.0103 (inactive).
As for `CCOC(=O)c1c(NC(=S)NC)sc2c1CCCC2`, the normalised thallium flux (F/F0 slope) in assay [12] was 0.0181 (active). The normalized thallium flux in assay [13] was 0.0972 (active). Moreover, the thallium flux rate (normalised fluorescence) in assay [14] was 0.0987 (active). The thallium flux slope in assay [15] is 0.101 (active).
Consider `Cc1ccc(S(=O)(=O)NC(=O)NN2CCCCCC2)cc1`, for which the cell count in [1] amounted to 604. Also, the inhibition is -5.1% (inactive) in assay [1]; -81.9% (inactive) in assay [3]; 21.2% (inactive) in assay [5]; 6.39% (inactive) and 32.8% (inactive) in assay [9]; 9.08% (inactive) in assay [10]; 19.5% (inactive) in assay [11]. For the same compound, the inhibition of aggregation in assay [2] is 0% (inactive). The figures for the nuclei count in assay [2] and in [3] were 99.6% and 122%, respectively. Further, the figures for the z-score in assay [4] (setting [19]), in [4] (setting [20]) and in assay [4] (setting [21]) were 0.424, 0.978 and -1.05, respectively. Further, the fluorescence slope in [6] is -0.457 (inactive). The NADPH fluorescence slope in assay [7] is -5.8e-05 (inactive). The slope in [8] is 0.00471 (inactive).
